In PubChem BioAssay AID2546 (National Center for Advancing Translational Sciences (NCATS), 2010):
Values joined by “and” are separate entries in the source; they are usually repeats but may differ in a detail not shown here. Equal values may be shown once. In all, about 310,000 compounds went through this assay and about 11,000 (3.5%) were called active. About 8% were inconclusive and are not listed. Calls come from the whole dose curve; as a rule, active = well fitted inhibition curve with a large enough effect; inconclusive = small, poorly fitted or top-dose-only effect, or effect the other way; inactive = flat fitted curve, though single readings scatter. The sample as a whole holds a higher share of actives than the screen did.

Assay: VP16 counterscreen qHTS for inhibitors of ROR gamma transcriptional activity;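 note: Gal4-VP16 expression switched on by copper sulfate through the metallothionein promoter; nearly all actives have a fitted effect of over 50% in size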
Conditions: Drosophila S2 Gal4-VP16 UAS-luciferase, luminescence, 20 h; series mostly up to 53.6 µM; activity, negative = inhibition: at the top concentration
% is set by controls: 0 for no effect and ±100 for the full control effect; potency is the fitted concentration of half-maximal effect.

Row | Structure (SMILES) | activity, negative = inhibition | Potency
1 | CCCOc1cccc(C(=O)Nc2ccccc2C(=O)N2CCN(C)CC2)c1 | 2.85% (inactive) | 
2 | COc1cc(NC(=O)c2ccccc2)c(OC)cc1NC(=O)Cc1ccccc1 | -4.59% (inactive) | 
3 | CCCOc1ccccc1C1CC(=O)Nc2cc3c(cc21)OCO3 (stereo not drawn) |  | 14.1 µM (active)
4 | Nc1cc(N)nc(SCc2cccc(F)c2)n1 | 12.2% (inactive) | 
5 | COc1ccc(NC(=O)Nc2cccc3cccnc23)cc1 | 3.34% (inactive) | 
6 | O=C(Cc1ccccc1)NCc1ccc(F)cc1 | 2.04% (inactive) | 
7 | CC(C)c1ccc(NC(=O)Cn2ncc3ccccc32)cc1 | 2.09% (inactive) | 
8 | CCn1c(-c2ccoc2C)n[nH]c1=S | -27% (inactive) | 
9 | COc1ccc(-n2c(=S)[nH]c3sc4c(c3c2=O)CCc2ccccc2-4)cc1 |  | 0.251 µM (active)
10 | C/C(=N\NC(=O)Cc1ccc(Cl)cc1)c1ccccn1 |  | 2.51 µM (active)
11 | COC(=O)c1sccc1NC(=O)COc1ccc(Cl)cc1 | -1.35% (inactive) | 
12 | CCCn1c(CCNc2nc(-c3ccc(OC)cc3)cs2)nc2ccccc21 | -4.87% (inactive) | 
13 | CN(C)CCNC(=O)c1[nH]nc2c1CCc1ccccc1-2 | 25.4% (inactive) | 
14 | CC(=O)N1c2ccc(S(=O)(=O)N3CCCC(C(=O)Nc4cccc(Cl)c4)C3)cc2CC1C (stereo not drawn) | -23.7% (inactive) | 
15 | Cn1nccc1C(=O)NC1CCCc2c1cnn2-c1ccc(F)cc1F (stereo not drawn) |  | 0.891 µM (active)
16 | O=C(Nc1ccc(C(=O)NCc2ccccc2Cl)cc1)C1=CSCCO1 | -5.26% (inactive) | 
17 | Cn1c2ccccc2c(=O)c2c(=O)n(Cc3ccco3)c(COc3ccccc3)nc21 |  | 17.8 µM (active)
18 | CCSc1nc2sc3c(c2c(=O)n1-c1ccc(C)cc1)CCN(C)C3 | -1.82% (inactive) | 
19 | O=C(CSc1ncn[nH]1)Nc1nsc(-c2ccccc2)n1 | 3.14% (inactive) | 
20 | Cc1cc(N2CCCC2)n2nc(C)c(-c3ccccc3)c2n1 | 8.17% (inactive) | 
21 | COC(=O)c1ccc(NC(=S)Nc2cccc(C)n2)cc1 |  | 7.08 µM (active)
22 | COc1ccc(-n2nc(C(=O)NCC(=O)N3CCCCCC3)c3ccccc3c2=O)cc1Cl | 1.85% (inactive) | 

Row | Structure (SMILES) | activity, negative = inhibition | Potency
23 | Cc1cc(C2=NNC(=Nc3ccc(S(=O)(=O)N4CCOCC4)cc3)SC2)c(C)n1CC1CCCO1 (stereo not drawn) | 2.49% (inactive) | 
24 | O=C(CCCC(=O)N1CCN(c2cccc(Cl)c2)CC1)c1ccccc1 | 1.45% (inactive) | 
25 | Cc1cc(-c2ccc(S(=O)(=O)N3CCN(c4cccc(C(F)(F)F)c4)CC3)s2)on1 | -17.3% (inactive) | 
26 | CCOc1ccc(NC(=O)C2CCN(C(=O)N3CCOc4ccccc43)CC2)cc1 | -5.72% (inactive) | 
27 | O=C(CC1CCCCC1)NCc1ccccc1 | 24% (inactive) | 
28 | COc1ccc(CCc2nc(-c3cccs3)no2)cc1 | 6.91% (inactive) | 
29 | Cc1ccc(OCC(=O)Nc2ccc3oc(=O)ccc3c2)cc1C | 6.56% (inactive) | 
30 | O=C(OCc1ccc(Br)cc1)c1cccc(-c2nnc(-c3ccccc3)o2)c1 | -23.9% (inactive) | 
31 | Cc1nc(=O)c(-c2ccccc2)c(C)n1-c1ccc(Br)cc1 | -1.26% (inactive) | 
32 | COC(=O)C(C)Sc1nc2c(c(=O)n(C)c(=O)n2C)n1Cc1cccc(C)c1 (stereo not drawn) | -9.29% (inactive) | 
33 | COc1ccc(S(=O)(=O)N2CCOCC2)cc1C(=O)Nc1nc2ccccc2s1 | 1.45% (inactive) | 
34 | Cc1cccc(C(=O)O)c1 | -10% (inactive) | 
35 | COc1ccc2oc(C(=O)NCC(Cc3ccccc3)N(C)C)c(C)c2c1 (stereo not drawn) | -12.4% (inactive) | 
36 | O=C(Cc1cccc2ccccc12)NNC(=O)Nc1ccc(Cl)cc1 | 2.73% (inactive) | 
37 | COc1ccc(-c2cc(C(=O)N3CCN(Cc4ccc5c(c4)OCO5)CC3)on2)cc1OC | -0.461% (inactive) | 
38 | O=C(N/N=C/c1cccc(Br)c1)c1ccc(N2CCCC2=O)cc1 | 3.2% (inactive) | 
39 | COc1ccc(C2(O)C(=O)Nc3ccccc32)cc1 (stereo not drawn) | 1.98% (inactive) | 
40 | COc1ccc(CCNc2nc(-c3cccc(NC(C)=O)c3)cs2)cc1OC | 5.47% (inactive) | 
41 | COc1cc(/C=C2\SC(=S)N(Nc3ncc(C(F)(F)F)cc3Cl)C2=O)cc(OC)c1OC | -11.4% (inactive) | 
42 | O=C(CN1C(=O)COc2ccc(Cl)cc21)Nc1ccc(N2CCOCC2)cc1 | -5.32% (inactive) | 
43 | CCN(CC)S(=O)(=O)c1ccc(N2CCN(C)CC2)c(NC(=O)Nc2ccccc2F)c1 | -4.65% (inactive) | 
44 | O=C(CCc1ccccc1)NNC(=O)c1ccc(Br)cc1 | 2.7% (inactive) | 

Row | Structure (SMILES) | activity, negative = inhibition | Potency
45 | COc1ccc2cc(S(=O)(=O)Nc3ccccn3)ccc2c1 | -11% (inactive) | 
46 | Cn1c(=O)c2c(nc(NCCc3ccccc3)n2Cc2ccccc2)n(C)c1=O |  | 6.31 µM (active)
47 | COC(=O)c1c(NC(=O)C2CC(C)=C(C)CC2C(=O)O)sc2c1CCCCC2 (stereo not drawn) | -2.79% (inactive) | 
48 | CCn1c(C(C)C)n[nH]c1=S | 2.29% (inactive) | 
49 | CCn1c(-c2ccncc2)n[nH]c1=S |  | 11.2 µM (active)
50 | O=C(CCC(=O)Nc1ccccc1)N/N=C/c1ccccc1F | 19% (inactive) | 
51 | NC(=O)COC(=O)/C=C/c1ccc2ccccc2n1 | 2.36% (inactive) | 
52 | CC1=C/C(=N\OS(=O)(=O)c2ccccc2)C=CC1=O |  | 1.12 µM (active)
53 | Cc1ccc(S(=O)(=O)Nc2ccc3ncccc3c2)cc1 |  | 17.8 µM (active)
54 | O=C(N/N=C/c1ccc(O)c2ccccc12)c1cccnc1 | 5.43% (inactive) | 
55 | CCOc1ccc(CCNC(=O)CCc2nnc3ccc(N4CCCC4)nn23)cc1OCC | -1.18% (inactive) | 
56 | COc1ccc(CCNC(=O)C2CCCN(S(=O)(=O)c3ccc(OC)cc3)C2)cc1 (stereo not drawn) | -4.87% (inactive) | 
57 | CS(=O)(=O)c1ccc(Cl)c(NC(=O)Nc2ccccc2)c1 | 8.24% (inactive) | 
58 | CC(C)CCn1c(=O)c2c(nc3n2CCCN3Cc2ccccc2)n(C)c1=O | -14.9% (inactive) | 
59 | Cc1ccc(SCc2c(C(=O)N/N=C/c3cccnc3)nnn2-c2nonc2N)cc1 | -7.8% (inactive) | 
60 | CC(=O)NCCC(=O)Nc1nc(-c2ccc3c(c2)OCCO3)cs1 | -10% (inactive) | 
61 | O=C(c1ccc(Cl)cc1)n1cnc2ccccc21 | -13% (inactive) | 
62 | Cc1cc(N/N=C\c2ccc(Br)cc2)nc(-n2nc(C)cc2C)n1 |  | 1.41 µM (active)
63 | Cc1cccc(NC(=S)NCCc2ccc(Cl)cc2)c1C |  | 7.08 µM (active)
64 | CCc1ccc(NC(=O)CC2C(=O)NCCN2C(=S)Nc2ccccc2)cc1 (stereo not drawn) | 1.61% (inactive) | 
65 | CCC1CCCCN1C(=S)Nc1ccc(S(=O)(=O)Nc2ncccn2)cc1 (stereo not drawn) | -18.2% (inactive) | 
66 | Cc1ccc(S(=O)(=O)c2nnn3c2nc(N2CCN(c4ccccn4)CC2)c2ccccc23)cc1 | 3.9% (inactive) | 

Row | Structure (SMILES) | activity, negative = inhibition | Potency
67 | O=C(CN1CCN(C(=O)C2CCCO2)CC1)Nc1c(Cl)cccc1Cl (stereo not drawn) | -7.25% (inactive) | 
68 | CC1CCCN(S(=O)(=O)c2ccc(-c3ccc(=O)[nH]n3)o2)C1 (stereo not drawn) | -0.807% (inactive) | 
69 | CCc1cc(-c2n[nH]c(=S)n2CC(C)C)cs1 |  | 11.2 µM (active)
70 | Cc1cccc(NC(=O)c2sc(-c3ccccc3)nc2-c2ccc([N+](=O)[O-])cc2)c1 | 8.36% (inactive) | 
71 | Cc1ccc(Cn2ccc(NC(=O)c3cc(C(C)C)on3)n2)cc1 | 10% (inactive) | 
72 | O=C(Cc1ccccc1)N1N=C(c2ccncc2)CC1(O)C(F)(F)F (stereo not drawn) | -3.57% (inactive) | 
73 | COc1ccc(/C=N/Nc2ncnc3sc4c(c23)CCCC4)cc1O |  | 4.47 µM (active)
74 | CCCCCNC(=O)Cc1ccc(OC)cc1 | 13.1% (inactive) | 
75 | Cc1cccc(C)c1NC(=O)C(c1ccccc1)N1CC(=O)Nc2ccccc21 (stereo not drawn) | 1.67% (inactive) | 
76 | COc1ccccc1-c1n[nH]c2c1[C@H](C)CC[C@H]2C(C)C |  | 12.6 µM (active)
77 | Cc1ccc2nc(SCC(=O)NC3CCCC3)[nH]c2c1 | 4.32% (inactive) | 
78 | O=C(O)c1ccc(N/N=C/c2ccc3ncccc3c2)cc1 |  | 0.398 µM (active)
79 | Cc1ccc2nc(N3C(=O)C(O)=C(C(=O)c4ccco4)C3c3cccc(O)c3)sc2c1 (stereo not drawn) | -7.39% (inactive) | 
80 | COc1ccccc1N1CCN(C(=O)c2cc(=O)c3cc(C)ccc3o2)CC1 | -0.286% (inactive) | 
81 | Cc1ccc(Nc2nc(-c3sc(NC(=O)c4ccccc4)nc3C)cs2)cc1 | -2.11% (inactive) | 
82 | CCCc1cc(=O)oc2cc(OCC(=O)Nc3ccc(CN4CCOCC4)cc3)c(Cl)cc12 | -13% (inactive) | 
83 | Cn1c(=O)c2c(nc(NCc3ccccc3)n2CC(N)=O)n(C)c1=O | -1.04% (inactive) | 
84 | CC(=O)NCCc1nc2cc(NC(=O)c3ccccc3)ccc2n1C | -4.52% (inactive) | 
85 | Oc1ccc(-c2cccc(-c3ccc(O)cc3)c2)cc1 | 0.535% (inactive) | 
86 | O=C(C1CCCO1)N1CCN(C(=S)Nc2cccc(Cl)c2)CC1 (stereo not drawn) | 4.52% (inactive) | 
87 | Cc1ccc(S(=O)(=O)c2nc(-c3cccs3)oc2NCc2cccnc2)cc1 | 3.93% (inactive) | 
88 | COc1ccc(CNC(=O)c2cc(C(=O)C3CC3)c[nH]2)cc1 |  | 22.4 µM (active)

Row | Structure (SMILES) | activity, negative = inhibition | Potency
89 | O=C(NCCCN1CCOCC1)c1ccc2c(c1)N(Cc1cccc(F)c1)C(=O)c1ccccc1S2 | -0.386% (inactive) | 
90 | COc1cc(NS(=O)(=O)c2ccc3ccccc3c2)c2ncccc2c1 |  | 708 nM (active) and 562 nM (active)
91 | Cc1cccc(C(=O)NCC(=O)OCC(=O)N2CC3(C)CC2CC(C)(C)C3)c1 (stereo not drawn) | -8.87% (inactive) | 
92 | CC1CCC(NC(=O)CN(C)S(=O)(=O)c2ccc3c(c2)c(=O)n(C)c(=O)n3C)CC1 (stereo not drawn) | -7.19% (inactive) | 
93 | COc1ccc(Nc2ncnc3sc(C)cc23)cc1 | -8.4% (inactive) | 
94 | C/C(=N\NC(=O)c1ccc(C)cc1)C1C(=O)c2ccccc2C1=O |  | 0.562 µM (active)
95 | Oc1c(C(c2ccccn2)N2CCOCC2)ccc2cccnc12 (stereo not drawn) |  | 2.82 µM (active)
96 | COc1ccc(NC(=O)CN2C(=O)COc3ccc(S(=O)(=O)N4CCOCC4)cc32)cc1 | 2.73% (inactive) | 
97 | COc1cccc(NC(=O)CC2C(=O)NCCN2C(=S)Nc2ccc(F)cc2)c1 (stereo not drawn) | 1.84% (inactive) | 
98 | CCc1nc(NCCO)c(C#N)c2c1CCCC2 | -4.3% (inactive) | 
99 | O=C(C1CCCN(S(=O)(=O)c2ccc([N+](=O)[O-])cc2)C1)N1CCCCC1 (stereo not drawn) | -5.57% (inactive) | 
100 | COc1cccc(N2CC(C(=O)Nc3c(C)cccc3C)CC2=O)c1 (stereo not drawn) | 0.144% (inactive) | 
101 | CCOCCCn1c(SCC(=O)Nc2cc(OC)ccc2OC)nc2ccccc2c1=O | -6.3% (inactive) | 
102 | Cc1ccc(CNS(=O)(=O)c2ccc3c(c2)N(C)CCO3)cc1 | -0.865% (inactive) | 
103 | CCOC(=O)C1(CCOc2ccccc2)CCN(Cc2ccc(C#CCCO)cc2)CC1 | -12.6% (inactive) | 
104 | CC(NC(=O)CCCC1CCCCC1)c1ccc(S(N)(=O)=O)cc1 (stereo not drawn) | 4.41% (inactive) | 
105 | COc1ccc(-c2nnc(NC(=O)CS(=O)(=O)c3ccc(Cl)cc3)o2)c(OC)c1 | -16.2% (inactive) | 
106 | CCCNC(=O)c1cnc(-c2ccccc2)nc1-c1ccccc1 | 14.3% (inactive) | 
107 | O=[N+]([O-])c1ccccc1/C=N/n1c(COc2ccccc2)n[nH]c1=S | 4.97% (inactive) | 
108 | Cc1cccc2c1cnn2C(=O)CCC(=O)NC1CCCCC1 | 3.24% (inactive) | 
